MITF TRPM1 inh: inhibitors of MITF-dependent TRPM1 promoter reporter, primary screen, cell-based, SK-MEL-5, single point, luciferase | inhibition, % at 12.5 µM | hit rate 0.83% among 330,000 | SK-MEL-5 TRPM1 promoter luciferase, 24 h | AID 488899, 2010;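 active = mean inhibition across replicates of 60% or more, whatever share of single replicates reaches that level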
TWEAK-Fn14 inh: inhibitors of TWEAK-Fn14 signaling, primary screen, luciferase reporter cells, uHTS. TWEAK-stimulated Fn14 reporter cells, luciferase luminescence, 8 h. hit rate 2% among 360,000. AID 1159606, 2016. inhibition, % at 10 µM; in the data active = inhibition above about 50%
HIF-2a inh: HIF-2a reporter inhibitors, primary screen, luminescence, 786-0 RCC cells | inhibition, % at 18.8 µM | hit rate 0.72% among 360,000 | AID 624352, 2012 | 786-0 RCC cells HIF-2a reporter, luciferase luminescence, overnight;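 active = inhibition of the luminescence signal of 40% or more relative to plate controls, in a single-dose primary screen at 18.75 µM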
TROY NFkB inh: inhibitors of TROY-driven NF-kB signaling, primary screen, Q293 LMP1-TROYcd cells, NF-kB luciferase, uHTS; Q293 LMP1-TROYcd NF-kB luciferase reporter, 4 h; inhibition, % at 10 µM; hit rate 0.98% among 360,000;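 active = compounds whose plate-normalised and pattern-corrected inhibition of the luciferase reporter signal at the single screening dose is 50% or more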
Shn3 inh set2: reduction of Shn3 3'UTR firefly luciferase signal, primary screen, Schnurri-3 inhibitor project, cell-based, Clone20 osteoblasts, set 2; Clone20 osteoblast Shn3 3'UTR firefly luciferase, 24 h; inhibition, % at 12.5 µM; hit rate 0.52% among 360,000;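 active = mean inhibition of at least 75% with every replicate also reaching 75%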
EBV LMP1 NFkB: EBV LMP1-driven NF-kappaB luciferase reporter inhibitors, primary screen, cell-based, luminescence, single point; LMP1-induced NF-kappaB luciferase reporter cells; inhibition, % at 12.5 µM; hit rate 0.69% among 350,000; AID 504558, 2011; in the data active = inhibition above about 41%
Large screens that a line does not name were inactive. In the library only some 3.4% were active in any assay of this set; here they are far more common.

CCCCCOc1ccc(Br)cc1/C(C)=N/NC1=NCCN1	MITF TRPM1 inh 70, Shn3 inh set2 inconclusive
NC(c1csc(NC(=O)Nc2cccc(Cl)c2)n1)c1ccccc1Cl (centres undefined)	TWEAK-Fn14 inh 63 (no result: MITF TRPM1 inh, EBV LMP1 NFkB)
CCN(CC(=O)Nc1ccccc1OC)C(=O)COc1ccc(C#N)cc1	none
NC(=O)C1CCN(C(=O)NC2CC(=O)N(c3ccc4c(c3)OCCO4)C2)CC1 (centres undefined)	none
COc1cc(/C=N/NC(N)=S)cc(Br)c1OCc1ccccc1F	TWEAK-Fn14 inh 64
Cc1ccc(C(=O)N/N=C/c2ccc([N+](=O)[O-])s2)cc1	MITF TRPM1 inh 104.7, TWEAK-Fn14 inh 95.1, HIF-2a inh 90.8, Shn3 inh set2 89.8
Cc1cc(C)nc(SCC(=O)OCN2C(=O)c3ccccc3C2=O)n1	EBV LMP1 NFkB 85.4
O=c1c(Br)ccc(Br)cc1Br	MITF TRPM1 inh 101.9, TWEAK-Fn14 inh 103.8, HIF-2a inh 89.0, Shn3 inh set2 96.5
COc1ccc2ccc3c(c2c1)N=CC1(O3)N(C)c2ccccc2C1(C)C (centres undefined)	none
Cc1csc(NC(=O)c2ccc(S(=O)(=O)N3CCCC3)cc2)n1	none
O=C(O)CCn1cc(/C=C\C(=O)c2ccc(Cl)cc2)c(-c2cccc(Br)c2)n1	TWEAK-Fn14 inh 64.2
CCOc1ccc(-c2nc(CSCC(=O)N3CCN(c4cccc(OC)c4)CC3)c(C)o2)cc1	TWEAK-Fn14 inh 59, TROY NFkB inh 53 (no result: MITF TRPM1 inh)
CCN(CC)S(=O)(=O)c1ccc(/C=C/C(=O)Nc2ccc(F)c(F)c2F)cc1	none
Cc1nc(SCC(=O)Nc2ccc(F)cc2)c(C#N)c(C)c1CC(=O)c1ccc(Br)cc1	MITF TRPM1 inh 64.7
COc1cc(/C=C/c2nc(N)nc(-c3ccccc3O)n2)cc(OC)c1OC	TWEAK-Fn14 inh 52.5
CN(c1ccc(C(=O)NCc2cccnc2)cc1)S(C)(=O)=O	none
CC(=NNC(=S)N1CC2CCC(CC2)C1)c1cccc(C)n1	Shn3 inh set2 81.4, EBV LMP1 NFkB 78.8
O=C(c1[nH]ncc1-c1ccccc1)C1CO1 (centres undefined)	none
CC(=O)N(C)c1ccc(OCC(O)Cn2c(C)nc3ccccc32)cc1 (centres undefined)	none
Cc1ccccc1NC(=O)c1cnc2ccccn2c1=O	TWEAK-Fn14 inh 83
Cc1c(C(=O)NCc2ccccc2)oc2ccc(S(=O)(=O)N3CCC4(CC3)OCCO4)cc12	none
Cc1cc(Cl)c(S(=O)(=O)Nc2ccon2)cc1OCC(=O)NC1CCCCC1	none
COc1ccc(C(=O)Nc2ccc3c(c2)C(=O)c2ccccc2C3=O)cc1OC	none
Cc1ccc2cc(NC(=O)C3(C)CCN(C)C3)ccc2n1 (centres undefined)	none (no result: MITF TRPM1 inh, EBV LMP1 NFkB)
C[C@@H]1CN([C@H](C)CO)C(=O)CCCn2nncc2CO[C@H]1CN(C)C(=O)NC1CCCCC1	none (no result: MITF TRPM1 inh)
O=C(NCc1ccco1)C1CC(=O)N(c2cccc(Cl)c2)C1 (centres undefined)	EBV LMP1 NFkB 65
CCOC(=O)C1(C)CCCN(C(=O)c2ccccc2OC(F)(F)F)C1 (centres undefined)	none (no result: MITF TRPM1 inh, EBV LMP1 NFkB)
Cc1cnc(C(=O)OCC(=O)Nc2cccc(S(=O)(=O)N3CCOCC3)c2)cn1	none
CCOc1ccc(N2CC(C(=O)NCCCc3ccccc3)CC2=O)cc1 (centres undefined)	none
Cc1cc(C)nc(/N=C2\NC(=O)CC(C(=O)O)N2c2ccc(C)c(C)c2)n1 (centres undefined)	none
COCCn1c(C)cc(C2=NNC(=Nc3ccc(Cl)cc3Cl)SC2)c1C	none
CC(NC(=O)C12CC3CC(CC(C3)C1)C2)C(=O)NN=Cc1ccc([N+](=O)[O-])o1 (centres undefined)	MITF TRPM1 inh 62
CC(=O)Oc1ccccc1/C=C/c1nc2ccccc2c(=O)o1	TWEAK-Fn14 inh 62, EBV LMP1 NFkB 45
CSc1ccccc1NC(=O)C(C)N(C)CC(=O)N1CCN(Cc2ccccc2)CC1 (centres undefined)	EBV LMP1 NFkB 72
Cc1cccc(/C=C/c2ccccc2)n1	none (no result: MITF TRPM1 inh, EBV LMP1 NFkB)
O=C1C=C(Nc2ccc(O)cc2)C(=O)c2ccccc21	none
C#CCOCCOCCOCCNc1nc(N2CCN(C(=O)CCCCCCCCCCNC(=O)Cn3cc(C[C@@H](C)O)nn3)CC2)nc(N2CCN(C(=O)CCCCCCCCCCNC(=O)[C@@H](CCSC)n3cc(CCO)nn3)CC2)n1	MITF TRPM1 inh 79, TWEAK-Fn14 inh 60
Cc1ccc(-c2csc(NC(=S)NC(=O)/C=C/c3ccco3)n2)cc1	none
O=C(Nc1nnc(C23CC4CC(CC(C4)C2)C3)s1)c1ccc(N2C(=O)CCC2=O)cc1	EBV LMP1 NFkB 80.8
Nc1ccn([C@@H]2O[C@H](CNCc3cccc4c3sc3ccccc34)[C@@H](O)[C@H]2O)c(=O)n1	none (no result: MITF TRPM1 inh)
Cc1cc(NC2=CC(=O)C(=O)c3ccccc32)no1	MITF TRPM1 inh 83.7
NS(=O)(=O)c1ccc(CCNC(=O)/C=C/c2ccc(S(=O)(=O)N3CCOCC3)cc2)cc1	TWEAK-Fn14 inh 84
COc1ccc(-c2cncnc2-c2ccc(OC)cc2O)cc1	TWEAK-Fn14 inh 69
CC(=O)Oc1ccc(C(=O)O)cc1OC(C)=O	none
CC(=O)Oc1ccc(-c2nc3ccccc3c(=O)o2)cc1	none
CCCNC(=O)c1cc2c(c(-c3cccc(-c4cc5ccccc5o4)c3)n1)[C@@H](CCO)N(C(=O)NC(C)C)C2	none (no result: MITF TRPM1 inh, Shn3 inh set2, EBV LMP1 NFkB)
COc1ccc2[nH]c3c(c2c1)CCN1C(=O)C(CC(=O)NCCc2ccccn2)C[C@H](C(=O)N(C(C)C)C(C)C)[C@@]31C (some centres undefined)	none
O=C(NC12CC3CC(CC(C3)C1)C2)c1ccc(-c2ccc(Cl)cc2)o1	TROY NFkB inh 54
O=C(c1cc(C2CC2)nn1-c1ccccc1)N1CCN(Cc2ccccc2)CC1	none (no result: MITF TRPM1 inh)
O=C(Nc1ccc(N2CCN(c3ccc(O)cc3)CC2)cc1)Oc1ccccc1	none
O=C(NCc1ccccc1)c1cccc(COc2ccc3c(c2)CCC3)c1	EBV LMP1 NFkB 57.7
CCCc1ccc(C(=O)NNC(=O)c2ccc(Cl)cc2)cc1	none
CCC12CC1(C(=O)OC)C(=O)N1CCc3c([nH]c4ccccc34)C12 (centres undefined)	TROY NFkB inh 62 (no result: MITF TRPM1 inh, EBV LMP1 NFkB)
Oc1ccc(Br)cc1-c1nc2cnccn2c1NC1CCCC1	TWEAK-Fn14 inh 62.4
C=CCNc1nc(Nc2ccc(-c3nc4ccccc4o3)cc2)nc(N2CCOCC2)n1	TWEAK-Fn14 inh 53, TROY NFkB inh 58
O=C(O)CSc1cc(NS(=O)(=O)c2ccc(Cl)cc2)c2ccccc2c1O	TWEAK-Fn14 inh 94
COc1ccc(S(=O)(=O)Nc2ccccc2C(=O)Nc2nc(-c3ccc(F)cc3)cs2)cc1OC	TWEAK-Fn14 inh 92.0, TROY NFkB inh 58.6
Cc1cc(C)c2c(N)c(-c3nc4ccccc4[nH]3)sc2n1	none
COc1cc(-c2ccc3c(=O)c4ccccc4sc3c2)cc(OC)c1OC	none
Cc1nc(SCC(=O)N2CCCC2=O)c2c(C)c(C)sc2n1	none (no result: MITF TRPM1 inh)
